Among the targets are FOS;CEBPG (Homo sapiens;Homo sapiens, UniProt P01100;P53567 128-201;52-130, |); JUN;ATF3 (Homo sapiens;Homo sapiens, UniProt P05412;P18847 243-316;77-150, |); JUN;JUN (Homo sapiens;Homo sapiens, UniProt P05412;P05412 243-316;243-316, |); ATF4;CEBPG (Homo sapiens;Homo sapiens, UniProt P18848;P53567 269-346;52-130, |); ATF4;CEBPA (Homo sapiens;Homo sapiens, UniProt P18848;P49715 269-346;273-345, |); BATF3;ATF4 (Homo sapiens;Homo sapiens, UniProt Q9NR55;P18848 26-99;269-346, |); JUNB;JUN (Homo sapiens;Homo sapiens, UniProt P17275;P05412 259-332;243-316, |); CEBPA;CEBPA (Homo sapiens;Homo sapiens, UniProt P49715;P49715 273-345;273-345, |); ATF4;ATF4 (Homo sapiens;Homo sapiens, UniProt P18848;P18848 269-346;269-346, |); JUNB;ATF4 (Homo sapiens;Homo sapiens, UniProt P17275;P18848 259-332;269-346, |).

What all share (test): SELEX-seq (CSI, HT-SELEX, round 3); SELEX-seq: 1x PBS (10 mM phosphate, 137 mM NaCl, 2.7 mM KCl) pH 7.6, 2.5 mM DTT, 50 ng/ul poly dI-dC, 0.1% BSA, 50 nM biotinylated bZIP (1:3 with partner for heterodimers), 100 nM library, room temperature, 1 h, 3 rounds; high values mean tight binding
Holding throughout (settings): protein: recombinant;recombinant; copies: 1;1; dsDNA, one strand shown

The next experiment deals with T1, BATF3;ATF3 (Homo sapiens;Homo sapiens, UniProt Q9NR55;P18847 26-99;77-150, |).
T1 sequence 1: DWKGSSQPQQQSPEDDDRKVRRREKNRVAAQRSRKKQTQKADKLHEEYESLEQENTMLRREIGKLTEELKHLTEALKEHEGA
T1 sequence 2: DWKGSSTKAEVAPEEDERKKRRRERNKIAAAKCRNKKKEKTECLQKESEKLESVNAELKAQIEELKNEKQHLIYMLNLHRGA

The next experiment concerns the target T2, ATF2;ATF2 (Homo sapiens;Homo sapiens, UniProt P15336;P15336 343-417;343-417, |).
T2 sequence 1: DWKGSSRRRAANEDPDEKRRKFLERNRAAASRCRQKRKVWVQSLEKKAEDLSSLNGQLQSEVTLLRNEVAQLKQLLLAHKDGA
T2 sequence 2: T2 sequence 1

Another experiment deals with T3, JUNB;ATF3 (Homo sapiens;Homo sapiens, UniProt P17275;P18847 259-332;77-150, |).
T3 sequence 1: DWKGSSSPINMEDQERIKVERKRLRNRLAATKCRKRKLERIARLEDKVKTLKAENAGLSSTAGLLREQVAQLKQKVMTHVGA
T3 sequence 2: T1 sequence 2

For another experiment, the target named is T4, JUNB;CEBPG (Homo sapiens;Homo sapiens, UniProt P17275;P53567 259-332;52-130, |).
T4 sequence 1: T3 sequence 1
T4 sequence 2: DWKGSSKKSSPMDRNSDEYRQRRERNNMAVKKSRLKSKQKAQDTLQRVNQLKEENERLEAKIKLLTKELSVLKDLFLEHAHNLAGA

For the next experiment, the target named is T5, JUNB;BATF3 (Homo sapiens;Homo sapiens, UniProt P17275;Q9NR55 259-332;26-99, |).
T5 sequence 1: T3 sequence 1
T5 sequence 2: T1 sequence 1

The next experiment has as its target T6, CEBPG;CEBPG (Homo sapiens;Homo sapiens, UniProt P53567;P53567 52-130;52-130, |).
T6 sequence 1: T4 sequence 2
T6 sequence 2: T4 sequence 2

The target of the next experiment is T7, BATF3;BATF3 (Homo sapiens;Homo sapiens, UniProt Q9NR55;Q9NR55 26-99;26-99, |).
T7 sequence 1: T1 sequence 1
T7 sequence 2: T1 sequence 1

For the next experiment, the target named is T8, XBP1;XBP1 (Homo sapiens;Homo sapiens, UniProt P17861;P17861 61-138;61-138, |).
T8 sequence 1: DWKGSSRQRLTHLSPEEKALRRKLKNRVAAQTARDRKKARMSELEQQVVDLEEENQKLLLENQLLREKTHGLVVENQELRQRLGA
T8 sequence 2: T8 sequence 1

The next experiment deals with T9, DBP;DBP (Homo sapiens;Homo sapiens, UniProt Q10586;Q10586 246-324;246-324, |).
T9 sequence 1: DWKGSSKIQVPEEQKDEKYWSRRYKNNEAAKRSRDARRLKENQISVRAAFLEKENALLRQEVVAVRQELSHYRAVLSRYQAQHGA
T9 sequence 2: T9 sequence 1

The next experiment deals with T10, JUNB;ATF2 (Homo sapiens;Homo sapiens, UniProt P17275;P15336 259-332;343-417, |).
T10 sequence 1: T3 sequence 1
T10 sequence 2: T2 sequence 1

CEBPA;CEBPA, sequence (P49715 other isoform, or with tags, fused parts or gaps |, chain 1 of 2): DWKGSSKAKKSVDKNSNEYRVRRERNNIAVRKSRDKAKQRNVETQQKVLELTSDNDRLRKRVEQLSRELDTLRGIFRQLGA
CEBPA;CEBPA, sequence (P49715 other isoform, or with tags, fused parts or gaps |, chain 2 of 2): as the sequence (P49715 other isoform, or with tags, fused parts or gaps |, chain 1 of 2) above
FOS;CEBPG, sequence (P01100 other isoform, or with tags, fused parts or gaps |): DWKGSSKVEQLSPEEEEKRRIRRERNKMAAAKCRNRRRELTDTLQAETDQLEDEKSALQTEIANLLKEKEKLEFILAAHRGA
JUN;JUN, sequence (P05412 other isoform, or with tags, fused parts or gaps |, chain 1 of 2): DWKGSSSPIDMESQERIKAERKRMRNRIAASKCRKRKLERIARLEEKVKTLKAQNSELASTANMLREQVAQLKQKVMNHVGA
JUN;JUN, sequence (P05412 other isoform, or with tags, fused parts or gaps |, chain 2 of 2): as the sequence (P05412 other isoform, or with tags, fused parts or gaps |, chain 1 of 2) above
JUN;ATF3, sequence (P05412 other isoform, or with tags, fused parts or gaps |): as the sequence (P05412 other isoform, or with tags, fused parts or gaps |, chain 1 of 2) above
JUNB;JUN, sequence (P05412 other isoform, or with tags, fused parts or gaps |): as the sequence (P05412 other isoform, or with tags, fused parts or gaps |, chain 1 of 2) above
ATF4;ATF4, sequence (P18848 other isoform, or with tags, fused parts or gaps |, chain 1 of 2): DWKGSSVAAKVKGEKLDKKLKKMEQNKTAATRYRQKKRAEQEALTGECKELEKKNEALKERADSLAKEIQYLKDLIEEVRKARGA
ATF4;ATF4, sequence (P18848 other isoform, or with tags, fused parts or gaps |, chain 2 of 2): as the sequence (P18848 other isoform, or with tags, fused parts or gaps |, chain 1 of 2) above
ATF4;CEBPG, sequence (P18848 other isoform, or with tags, fused parts or gaps |): as the sequence (P18848 other isoform, or with tags, fused parts or gaps |, chain 1 of 2) above
JUNB;ATF4, sequence (P18848 other isoform, or with tags, fused parts or gaps |): as the sequence (P18848 other isoform, or with tags, fused parts or gaps |, chain 1 of 2) above
ATF4;CEBPA, sequence (P18848 other isoform, or with tags, fused parts or gaps |, chain 1 of 2): as above
ATF4;CEBPA, sequence (P49715 other isoform, or with tags, fused parts or gaps |, chain 2 of 2): as the sequence (P49715 other isoform, or with tags, fused parts or gaps |, chain 1 of 2) above

As for ATGACGGAAT, the binding signal in the experiment with FOS;CEBPG is 0.0215 relative CSI intensity (max = 1); with JUN;ATF3, 0.0994 relative CSI intensity (max = 1); in the experiment with JUN;JUN it was 0.0116 relative CSI intensity (max = 1); with ATF4;CEBPG, 0.0162 relative CSI intensity (max = 1); with ATF4;CEBPA, 0.133 relative CSI intensity (max = 1); with BATF3;ATF3 it was 0.00122 relative CSI intensity (max = 1). Also, the binding signal in the experiment with BATF3;ATF4 is 0.00174 relative CSI intensity (max = 1); in the experiment with ATF2;ATF2 it was 0.0134 relative CSI intensity (max = 1); with JUNB;ATF3, 0.00128 relative CSI intensity (max = 1); in the experiment with JUNB;CEBPG it was 0.00175 relative CSI intensity (max = 1); with JUNB;JUN it was 0.0196 relative CSI intensity (max = 1); with JUNB;BATF3, 0.00175 relative CSI intensity (max = 1).

For the sequence ATGACGTAAT, the binding signal with FOS;CEBPG was 0.482 relative CSI intensity (max = 1); in the experiment with CEBPG;CEBPG, 0.0508 relative CSI intensity (max = 1); with CEBPA;CEBPA it was 0.0784 relative CSI intensity (max = 1); with JUN;ATF3, 0.313 relative CSI intensity (max = 1); with JUN;JUN it was 0.091 relative CSI intensity (max = 1); in the experiment with ATF4;CEBPG it was 0.652 relative CSI intensity (max = 1). Also, the binding signal was 0.695 relative CSI intensity (max = 1) with ATF4;CEBPA; 0.00204 relative CSI intensity (max = 1) with ATF4;ATF4; 0.0292 relative CSI intensity (max = 1) with BATF3;ATF3; 0.048 relative CSI intensity (max = 1) with BATF3;ATF4; 0.0127 relative CSI intensity (max = 1) with BATF3;BATF3; 0.289 relative CSI intensity (max = 1) in the experiment with ATF2;ATF2. Further, the binding signal is 0.00422 relative CSI intensity (max = 1) with XBP1;XBP1; 0.487 relative CSI intensity (max = 1) in the experiment with DBP;DBP; 0.166 relative CSI intensity (max = 1) with JUNB;ATF3; 0.17 relative CSI intensity (max = 1) with JUNB;CEBPG; 0.0997 relative CSI intensity (max = 1) in the experiment with JUNB;JUN; 0.0439 relative CSI intensity (max = 1) with JUNB;ATF4. Further, the binding signal with JUNB;BATF3 was 0.0919 relative CSI intensity (max = 1); in the experiment with JUNB;ATF2 it was 0.151 relative CSI intensity (max = 1).

Consider CCTGACGTCA, for which the binding signal with FOS;CEBPG is 0.0189 relative CSI intensity (max = 1); in the experiment with JUN;ATF3 it was 0.177 relative CSI intensity (max = 1); with JUN;JUN it was 0.0544 relative CSI intensity (max = 1); with ATF4;CEBPG it was 0.0346 relative CSI intensity (max = 1); in the experiment with ATF4;CEBPA it was 0.127 relative CSI intensity (max = 1); with ATF4;ATF4 it was 0.0219 relative CSI intensity (max = 1). Further, the binding signal is 0.0499 relative CSI intensity (max = 1) in the experiment with BATF3;ATF3; 0.0241 relative CSI intensity (max = 1) with BATF3;ATF4; 0.0069 relative CSI intensity (max = 1) with BATF3;BATF3; 0.144 relative CSI intensity (max = 1) with ATF2;ATF2; 0.031 relative CSI intensity (max = 1) in the experiment with JUNB;ATF3; 0.00362 relative CSI intensity (max = 1) with JUNB;CEBPG. The binding signal with JUNB;JUN was 0.0172 relative CSI intensity (max = 1); with JUNB;ATF4 it was 0.0113 relative CSI intensity (max = 1); with JUNB;BATF3 it was 0.0239 relative CSI intensity (max = 1); in the experiment with JUNB;ATF2, 0.0143 relative CSI intensity (max = 1).

Regarding ATGACGTCAT, the binding signal was 0.508 relative CSI intensity (max = 1) with FOS;CEBPG; 0.00362 relative CSI intensity (max = 1) with CEBPG;CEBPG; 0.015 relative CSI intensity (max = 1) with CEBPA;CEBPA; 0.367 relative CSI intensity (max = 1) with JUN;ATF3; 1 relative CSI intensity (max = 1) in the experiment with JUN;JUN; 0.465 relative CSI intensity (max = 1) in the experiment with ATF4;CEBPG. Moreover, the binding signal is 0.584 relative CSI intensity (max = 1) in the experiment with ATF4;CEBPA; 1 relative CSI intensity (max = 1) in the experiment with ATF4;ATF4; 0.146 relative CSI intensity (max = 1) in the experiment with BATF3;ATF3; 0.748 relative CSI intensity (max = 1) with BATF3;ATF4; 0.904 relative CSI intensity (max = 1) in the experiment with BATF3;BATF3; 1 relative CSI intensity (max = 1) with ATF2;ATF2. For the same sequence, the binding signal was 0.222 relative CSI intensity (max = 1) in the experiment with XBP1;XBP1; 0.0564 relative CSI intensity (max = 1) in the experiment with DBP;DBP; 1 relative CSI intensity (max = 1) in the experiment with JUNB;ATF3; 0.0649 relative CSI intensity (max = 1) with JUNB;CEBPG; 0.769 relative CSI intensity (max = 1) with JUNB;JUN; 1 relative CSI intensity (max = 1) in the experiment with JUNB;ATF4. The binding signal with JUNB;BATF3 and with JUNB;ATF2 was 1 relative CSI intensity (max = 1) each time.

On to ATGATGCAAT, for which the binding signal with FOS;CEBPG is 0.64 relative CSI intensity (max = 1); with CEBPG;CEBPG it was 0.133 relative CSI intensity (max = 1); in the experiment with CEBPA;CEBPA, 0.124 relative CSI intensity (max = 1); with JUN;ATF3 it was 0.136 relative CSI intensity (max = 1); with JUN;JUN, 0.00263 relative CSI intensity (max = 1); in the experiment with ATF4;CEBPG it was 0.965 relative CSI intensity (max = 1). For the same sequence, the binding signal with ATF4;CEBPA is 1 relative CSI intensity (max = 1); with BATF3;ATF3 it was 0.00189 relative CSI intensity (max = 1); in the experiment with BATF3;ATF4 it was 0.00441 relative CSI intensity (max = 1); with ATF2;ATF2 it was 0.00515 relative CSI intensity (max = 1); with DBP;DBP, 0.00594 relative CSI intensity (max = 1); with JUNB;CEBPG it was 0.252 relative CSI intensity (max = 1). In addition, the binding signal with JUNB;JUN is 0.0548 relative CSI intensity (max = 1); with JUNB;BATF3 it was 0.00368 relative CSI intensity (max = 1).

As for ATGACGCAAT, the binding signal in the experiment with FOS;CEBPG was 0.92 relative CSI intensity (max = 1); with CEBPG;CEBPG, 0.307 relative CSI intensity (max = 1); in the experiment with CEBPA;CEBPA, 0.292 relative CSI intensity (max = 1); with JUN;ATF3, 0.267 relative CSI intensity (max = 1); with JUN;JUN, 0.0387 relative CSI intensity (max = 1); in the experiment with ATF4;CEBPG, 1 relative CSI intensity (max = 1). Also, the binding signal with ATF4;CEBPA was 0.929 relative CSI intensity (max = 1); with BATF3;ATF3 it was 0.00445 relative CSI intensity (max = 1); in the experiment with BATF3;ATF4, 0.00858 relative CSI intensity (max = 1); in the experiment with BATF3;BATF3, 0.00125 relative CSI intensity (max = 1); with ATF2;ATF2, 0.0881 relative CSI intensity (max = 1); in the experiment with XBP1;XBP1, 0.00105 relative CSI intensity (max = 1). Also, the binding signal in the experiment with DBP;DBP is 0.0702 relative CSI intensity (max = 1); in the experiment with JUNB;ATF3 it was 0.0139 relative CSI intensity (max = 1); with JUNB;CEBPG, 0.308 relative CSI intensity (max = 1); with JUNB;JUN, 0.0103 relative CSI intensity (max = 1); with JUNB;ATF4 it was 0.0028 relative CSI intensity (max = 1); in the experiment with JUNB;BATF3 it was 0.026 relative CSI intensity (max = 1). Also, the binding signal in the experiment with JUNB;ATF2 is 0.00356 relative CSI intensity (max = 1).

Values taken from PMC5349851, “Combinatorial bZIP dimers display complex DNA-binding specificity landscapes”.
